This passage reports composite z-score and z-score results from PubChem BioAssay.

The source made the active and inactive calls.

Test [1] relates to PRMT1 (protein arginine N-methyltransferase 1). Description: PRMT1 binders on small-molecule microarrays, primary screen, biochemical, small-molecule microarray, 635 nm fluorescence (AID 1088).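 Also: binding of Prmt1 protein to compounds spotted on small-molecule microarray slides.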 The following applies: small-molecule microarray binding, higher = more signal.
Test [2] can be described thus: yeast growth modulation, basal conditions, primary screen, YJM789 clinical isolate, OD600, 24 h (AID 1089).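 Also: growth of clinical yeast isolate S. cerevisiae YJM 789 seeded 1000 cells per well; test concentration not given here.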 To be noted: S. cerevisiae YJM789 growth, higher = more signal, called active from +8 up or from −8 down.
Test [3] can be described thus: fission yeast growth modulation, primary screen, strain 972, OD600, 24 h, no modulator (AID 1090).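 Also: basal condition with compound alone and no growth modifier present; test concentration not given here.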 To be noted: S. pombe 972 growth, higher = more signal, called active from +8 up or from −8 down.
Test [4] in a line: S. cerevisiae growth modulation with rapamycin, primary screen, strain BY4716, OD600, 96 h (AID 1091). Also: test concentration not given here. The following applies: higher = more signal, called active from +8 up or from −8 down.
In test [5] the target is Torsin-1A-interacting protein 2 (Homo sapiens) (UniProt Q8NFQ8). Description: LULL1 binders on small-molecule microarray, primary screen, cell lysate, human LULL1 lysate, 635/667 nm fluorescence (AID 1092).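 Also: probe is lysate of COS7 cells overexpressing human LULL1; score merges per-feature 667 nm fluorescence with signal-to-noise.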 The following applies: hLULL1 lysate binding, 635 nm fluorescence, higher = more signal.
Sequence of Torsin-1A-interacting protein 2 (Homo sapiens) (Q8NFQ8 whole entry, looked up): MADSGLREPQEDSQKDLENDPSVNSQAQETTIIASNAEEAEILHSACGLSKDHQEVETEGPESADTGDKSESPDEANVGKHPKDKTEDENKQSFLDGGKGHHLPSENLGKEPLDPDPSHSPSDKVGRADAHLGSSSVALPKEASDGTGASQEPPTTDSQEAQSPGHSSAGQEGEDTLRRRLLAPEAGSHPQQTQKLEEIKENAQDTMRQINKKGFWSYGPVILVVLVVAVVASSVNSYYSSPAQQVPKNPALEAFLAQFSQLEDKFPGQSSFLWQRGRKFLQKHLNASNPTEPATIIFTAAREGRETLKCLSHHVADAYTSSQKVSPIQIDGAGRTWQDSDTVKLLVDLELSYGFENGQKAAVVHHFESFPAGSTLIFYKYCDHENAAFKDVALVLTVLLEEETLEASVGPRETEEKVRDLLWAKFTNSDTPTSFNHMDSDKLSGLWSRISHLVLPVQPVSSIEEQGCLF
Test [6] in a line: E. coli growth modulation, two-sided OD650, primary screen, E. coli filamentation project, strain DRC41, 24 h (AID 1093).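 Also: MC1000 strain lacking acrAB efflux and sulA so SOS filamentation is blocked; test concentration not given here.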 The following applies: OD650, 24 h, higher = more signal, called active from +8 up or from −8 down.
Test [7] in a line: small-molecule microarray binders of probe aLefty2, primary screen, biochemical, biotinylated probe, 635/667 nm fluorescence (AID 1094).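 Also: score merges spot fluorescence near 667 nm with spot signal-to-noise ratio.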 To be noted: higher = more signal.
Test [8] relates to Noggin (protein binding on small-molecule microarray). Description: Noggin binders on small-molecule microarray, primary screen, biochemical, 635/667 nm fluorescence (AID 1095).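 Also: score merges 667 nm feature fluorescence with signal to noise over triplicate slides.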 To be noted: 635 nm fluorescence, higher = more signal.
Test [9] addresses Neurogenic locus notch homolog protein 3 (Homo sapiens) (UniProt Q9UM47). Description: NOTCH3 binders on small-molecule microarray, primary screen, biochemical, 635/667 nm fluorescence (AID 1096). To be noted: NOTCH3 binding, 635 nm fluorescence, higher = more signal.
Test [10] can be described thus: small-molecule microarray binders of probe aEGFR, primary screen, biochemical, biotinylated probe, 635/667 nm fluorescence (AID 1097).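 Also: probe is a biotinylated anti-EGFR antibody binding compounds printed on slides; score combines fluorescence near 667 nm and signal to noise of each spot.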 The following applies: higher = more signal.
Test [11] relates to Plasmodium falciparum Sir2 (PF13_0152, Sir2A). Description: pfSir2 binders on small-molecule microarrays, primary screen, biochemical, small-molecule microarray, 635 nm fluorescence (AID 1098).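 Also: score merges spot fluorescence intensity with its signal-to-noise ratio.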 To be noted: small-molecule microarray binding, fluorescence 635 nm; higher = more signal.
A short description of test [12]: small-molecule microarray binders of probe aDKK1, primary screen, biochemical, biotinylated probe, 635/667 nm fluorescence (AID 1099).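 Also: score merges 667nm spot fluorescence with signal to noise across triplicate slides; reference of the scale not given here.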 The following applies: higher = more signal.
Test [13] is described as follows: small-molecule microarray binders of probe aCHRDL2, primary screen, biochemical, biotinylated probe, 635/667 nm fluorescence (AID 1100). The following applies: higher = more signal.
A short description of test [14]: splicing luciferase reporter signal modulators, primary screen, spliceosome inhibition project, cell-based, HEK293, splice +/- reporter (AID 1101).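 Also: HEK293 cells carrying a splicing-competent luciferase reporter gene; test concentration not given here.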 To be noted: luminescence, 24 h, higher = more signal, called active from +8 up or from −8 down.
The target in test [15] is Fibroblast growth factor 10 (Homo sapiens) (UniProt O15520). Description: FGF10 binders on small-molecule microarrays, primary screen, biochemical, small-molecule microarray, 635 nm fluorescence (AID 1102). To be noted: FGF10 binding, fluorescence 635 nm, higher = more signal.
Sequence of Fibroblast growth factor 10 (Homo sapiens) (O15520 whole entry, looked up): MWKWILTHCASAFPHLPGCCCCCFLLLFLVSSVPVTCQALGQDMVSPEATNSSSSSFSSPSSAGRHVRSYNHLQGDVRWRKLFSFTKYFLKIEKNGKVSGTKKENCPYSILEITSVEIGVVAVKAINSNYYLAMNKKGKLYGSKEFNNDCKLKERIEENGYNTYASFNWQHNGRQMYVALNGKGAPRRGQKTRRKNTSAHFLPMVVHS
Test [16] relates to glycogen synthase kinase-3 (GSK3A per assay name; protocol says GSK3B). Description: GSK3 binders on small-molecule microarrays, primary screen, biochemical, small-molecule microarray, 635 nm fluorescence, GSK3A (AID 1103). Also: the record names both GSK3A and GSK3B. To be noted: small-molecule microarray binding, fluorescence 635 nm; higher = more signal.
Test [17] has as its target Epidermal growth factor receptor (Homo sapiens) (UniProt P00533). Description: EGFR binders on small-molecule microarrays, primary screen, biochemical, small-molecule microarray, 635 nm fluorescence (AID 1104).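 Also: score merges 667 nm emission intensity with spot signal to noise over triplicate slides.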 The following applies: EGFR binding, higher = more signal.
Test [18] deals with Follistatin-related protein 3 (Homo sapiens) (UniProt O95633). Description: FSTL3 binders on small-molecule microarrays, primary screen, biochemical, small-molecule microarray, 635 nm fluorescence (AID 1105).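 Also: score merges emission near 667 nm and signal to noise per printed spot across three slides.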 The following applies: FSTL3 binding, higher = more signal.
Sequence of Follistatin-related protein 3 (Homo sapiens) (O95633 whole entry, looked up): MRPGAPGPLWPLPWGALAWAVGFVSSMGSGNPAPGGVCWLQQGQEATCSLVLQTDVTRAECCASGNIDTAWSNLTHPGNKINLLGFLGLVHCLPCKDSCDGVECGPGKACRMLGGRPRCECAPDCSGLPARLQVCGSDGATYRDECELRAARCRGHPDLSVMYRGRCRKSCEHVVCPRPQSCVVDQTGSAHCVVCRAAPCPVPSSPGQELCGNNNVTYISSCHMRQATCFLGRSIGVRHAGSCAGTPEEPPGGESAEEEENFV
Test [19] has as its target Dickkopf-related protein 1 (Homo sapiens) (UniProt O94907). Description: DKK1 binders on small-molecule microarrays, primary screen, biochemical, small-molecule microarray, 635 nm fluorescence scan (AID 1106).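 Also: score merges emission near 667 nm with signal to noise over three replicate slides.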 To be noted: DKK1 binding, higher = more signal.
The subject of test [20] is Inhibin beta A chain (activin A). Description: INHBA (activin A) binders on microarrays, primary screen, biochemical, small-molecule microarray, 635 nm fluorescence scan (AID 1107).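 Also: mouse activin A protein probed at 4.33 µg/mL on printed slides; score merges bound-protein fluorescence near 667 nm with spot signal-to-noise.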 The following applies: small-molecule microarray binding, higher = more signal.

Sequence of Epidermal growth factor receptor (Homo sapiens) (P00533 whole entry, looked up): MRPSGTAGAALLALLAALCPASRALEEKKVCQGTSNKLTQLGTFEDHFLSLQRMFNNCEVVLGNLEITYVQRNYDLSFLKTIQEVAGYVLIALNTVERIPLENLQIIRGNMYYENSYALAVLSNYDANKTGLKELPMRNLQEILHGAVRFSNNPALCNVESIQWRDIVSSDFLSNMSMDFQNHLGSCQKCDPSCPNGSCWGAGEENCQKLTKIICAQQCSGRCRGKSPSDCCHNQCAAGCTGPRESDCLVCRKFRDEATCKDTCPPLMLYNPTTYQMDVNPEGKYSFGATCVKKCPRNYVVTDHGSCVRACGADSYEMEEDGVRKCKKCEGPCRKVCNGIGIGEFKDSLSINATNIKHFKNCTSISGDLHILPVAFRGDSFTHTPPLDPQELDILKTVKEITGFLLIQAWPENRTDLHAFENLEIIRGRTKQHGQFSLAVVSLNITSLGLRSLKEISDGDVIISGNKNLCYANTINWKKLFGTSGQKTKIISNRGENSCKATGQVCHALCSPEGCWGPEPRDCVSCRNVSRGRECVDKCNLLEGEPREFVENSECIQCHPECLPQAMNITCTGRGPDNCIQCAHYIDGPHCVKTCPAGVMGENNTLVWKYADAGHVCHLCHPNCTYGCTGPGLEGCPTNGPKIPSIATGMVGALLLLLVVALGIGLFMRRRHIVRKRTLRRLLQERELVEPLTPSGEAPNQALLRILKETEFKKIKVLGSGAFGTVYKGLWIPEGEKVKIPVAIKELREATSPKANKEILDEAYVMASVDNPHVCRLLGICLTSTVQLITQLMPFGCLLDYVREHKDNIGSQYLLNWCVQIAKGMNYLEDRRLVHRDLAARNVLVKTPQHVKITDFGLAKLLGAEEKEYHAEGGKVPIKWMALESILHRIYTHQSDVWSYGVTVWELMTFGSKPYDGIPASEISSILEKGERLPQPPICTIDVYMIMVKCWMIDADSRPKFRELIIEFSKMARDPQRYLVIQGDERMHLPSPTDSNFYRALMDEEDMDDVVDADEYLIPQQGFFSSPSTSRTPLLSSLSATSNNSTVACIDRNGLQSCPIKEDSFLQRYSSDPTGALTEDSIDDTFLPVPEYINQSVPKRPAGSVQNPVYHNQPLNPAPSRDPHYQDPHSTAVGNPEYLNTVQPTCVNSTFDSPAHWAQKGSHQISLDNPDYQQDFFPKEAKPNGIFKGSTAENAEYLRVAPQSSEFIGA
Sequence of Neurogenic locus notch homolog protein 3 (Homo sapiens) (Q9UM47 whole entry, looked up): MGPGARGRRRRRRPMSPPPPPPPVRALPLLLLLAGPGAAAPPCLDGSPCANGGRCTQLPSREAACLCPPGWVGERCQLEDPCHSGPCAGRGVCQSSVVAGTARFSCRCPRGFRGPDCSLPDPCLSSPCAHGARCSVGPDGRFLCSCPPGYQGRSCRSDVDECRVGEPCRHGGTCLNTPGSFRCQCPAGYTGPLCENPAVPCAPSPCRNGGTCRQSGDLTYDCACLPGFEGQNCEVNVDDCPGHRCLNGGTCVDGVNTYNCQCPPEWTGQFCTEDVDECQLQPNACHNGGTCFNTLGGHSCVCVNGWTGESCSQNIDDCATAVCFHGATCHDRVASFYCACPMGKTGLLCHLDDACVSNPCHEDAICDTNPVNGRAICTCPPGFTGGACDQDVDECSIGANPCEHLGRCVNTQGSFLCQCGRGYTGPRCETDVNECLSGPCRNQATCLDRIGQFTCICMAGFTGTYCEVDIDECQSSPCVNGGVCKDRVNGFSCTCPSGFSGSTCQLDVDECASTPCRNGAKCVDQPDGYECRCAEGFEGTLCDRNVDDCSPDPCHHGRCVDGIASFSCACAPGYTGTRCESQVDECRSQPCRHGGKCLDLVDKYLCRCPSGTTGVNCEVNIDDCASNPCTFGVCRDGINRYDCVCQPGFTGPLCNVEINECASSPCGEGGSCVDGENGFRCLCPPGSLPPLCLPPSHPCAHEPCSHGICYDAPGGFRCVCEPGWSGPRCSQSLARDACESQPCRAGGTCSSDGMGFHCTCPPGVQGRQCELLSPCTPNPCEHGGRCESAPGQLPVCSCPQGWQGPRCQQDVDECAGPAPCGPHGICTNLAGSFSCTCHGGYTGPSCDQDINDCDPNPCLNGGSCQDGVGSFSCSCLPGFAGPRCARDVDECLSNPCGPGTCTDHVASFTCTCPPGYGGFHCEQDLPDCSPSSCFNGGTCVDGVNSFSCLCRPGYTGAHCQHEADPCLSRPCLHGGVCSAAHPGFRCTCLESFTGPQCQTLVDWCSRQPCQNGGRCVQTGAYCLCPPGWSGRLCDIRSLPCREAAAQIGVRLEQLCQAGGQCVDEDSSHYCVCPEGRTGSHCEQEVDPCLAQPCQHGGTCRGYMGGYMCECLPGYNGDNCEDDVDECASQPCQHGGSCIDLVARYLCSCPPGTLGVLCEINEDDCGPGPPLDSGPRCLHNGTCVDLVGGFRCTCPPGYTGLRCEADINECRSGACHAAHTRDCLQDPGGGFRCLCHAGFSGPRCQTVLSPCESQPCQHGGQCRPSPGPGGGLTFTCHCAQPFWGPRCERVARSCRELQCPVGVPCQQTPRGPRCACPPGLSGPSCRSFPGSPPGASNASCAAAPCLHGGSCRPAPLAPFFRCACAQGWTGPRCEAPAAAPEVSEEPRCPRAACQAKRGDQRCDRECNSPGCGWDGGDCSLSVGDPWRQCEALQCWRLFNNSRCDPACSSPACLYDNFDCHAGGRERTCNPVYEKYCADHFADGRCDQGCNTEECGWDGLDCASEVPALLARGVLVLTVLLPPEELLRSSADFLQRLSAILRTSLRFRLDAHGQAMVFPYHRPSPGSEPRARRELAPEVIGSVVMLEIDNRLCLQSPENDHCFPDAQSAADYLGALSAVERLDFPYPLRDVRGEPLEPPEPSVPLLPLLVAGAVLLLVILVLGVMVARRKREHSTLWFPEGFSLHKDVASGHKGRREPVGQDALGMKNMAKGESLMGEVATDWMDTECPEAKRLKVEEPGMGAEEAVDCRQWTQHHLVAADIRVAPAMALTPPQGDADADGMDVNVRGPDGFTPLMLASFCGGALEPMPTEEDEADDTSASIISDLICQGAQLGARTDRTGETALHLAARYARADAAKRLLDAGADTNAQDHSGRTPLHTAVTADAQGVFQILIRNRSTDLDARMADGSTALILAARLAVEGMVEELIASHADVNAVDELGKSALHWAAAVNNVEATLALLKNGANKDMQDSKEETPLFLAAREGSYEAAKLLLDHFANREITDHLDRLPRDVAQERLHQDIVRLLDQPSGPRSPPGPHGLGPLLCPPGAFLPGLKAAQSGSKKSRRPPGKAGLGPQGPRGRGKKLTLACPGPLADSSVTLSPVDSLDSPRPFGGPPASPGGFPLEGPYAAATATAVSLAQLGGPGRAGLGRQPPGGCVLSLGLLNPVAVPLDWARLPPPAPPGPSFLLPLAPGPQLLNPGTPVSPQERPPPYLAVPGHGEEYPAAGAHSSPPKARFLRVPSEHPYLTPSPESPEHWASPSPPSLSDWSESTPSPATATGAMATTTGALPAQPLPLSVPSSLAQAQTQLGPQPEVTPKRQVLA
Sequence of Dickkopf-related protein 1 (Homo sapiens) (O94907 whole entry, looked up): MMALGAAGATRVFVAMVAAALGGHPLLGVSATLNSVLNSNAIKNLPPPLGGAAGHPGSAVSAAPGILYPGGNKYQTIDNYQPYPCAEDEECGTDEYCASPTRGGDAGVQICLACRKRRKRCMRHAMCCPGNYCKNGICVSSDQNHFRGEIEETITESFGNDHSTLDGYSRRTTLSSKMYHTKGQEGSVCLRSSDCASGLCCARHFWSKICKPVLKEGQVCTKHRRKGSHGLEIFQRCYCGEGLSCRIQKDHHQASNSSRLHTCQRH

In the case of `CC(C)(C)N1C(=O)[C@H]2[C@H]3[C@H](O)[C@H](O)CC(=NOCc4ccccc4)[C@H]3CC[C@H]2C1=O`, the composite z-score in test [1] is -0.201; in test [5], 0.351; in test [7], 0.439; in [8] it was -0.616; in test [9] it was -0.288; in test [10] it was -0.125. Moreover, the composite z-score in [11] was 0.0828; in [12] it was 0.989; in [13], 1.36; in test [15], 0.0277; in test [16], -0.399; in test [17] it was -0.376. Also, the composite z-score was -0.663 in test [18], -0.551 in test [19] and 0.251 in test [20]. The z-score is -0.612 (inactive) in [2]; -0.925 (inactive) in test [3]; -0.22 (inactive) in test [4]; 0.662 (inactive) in test [6]; 0.453 (inactive) in test [14].

For `O=C1C=C[C@@H](O)[C@@H]2[C@@H]3C(=O)N(C[C@@H]4CCCO4)C(=O)[C@@H]3CC[C@@H]12`, the composite z-score in test [1] is -0.168; in test [5], 0.276; in [7] it was -0.139; in test [8], 0.54; in test [9], 0.541; in [10], -0.0208. For the same molecule, the composite z-score in [11] is 0.27; in test [12] it was -0.0602; in test [13], -0.454; in test [15], 0.513; in test [16], 0.496; in test [17], 0.645. Moreover, the composite z-score in test [18] was 0.591; in test [19], 1.17; in test [20] it was 0.451. Also, the z-score in test [2] is 0.026 (inactive); in [3], -0.479 (inactive); in test [4], 0.818 (inactive); in test [6] it was 0.656 (inactive); in test [14], 0.186 (inactive).

Consider `CCCCC#C[C@@H]1C=C[C@H](OC(C)=O)[C@@H](COC(C)=O)O1`, for which the composite z-score in test [1] was 0.59; in [5], 0.456; in test [7] it was -0.116; in test [8], 0.216; in test [9] it was 0.848; in test [10], 0.0251. Moreover, the composite z-score in test [11] was 0.483; in test [12], -0.228; in test [13], -0.595; in test [15] it was 0.46; in test [16], 0.244; in test [17], 0.137. Further, the composite z-score amounted to 0.44 in [18], 0.124 in test [19] and 0.589 in [20]. Moreover, the z-score is 0.248 (inactive) in [2]; -3.45 (inactive) in test [3]; -1.25 (inactive) in test [4]; 0.325 (inactive) in test [6]; 1.07 (inactive) in test [14].

As to `CC(CCC(=O)OC[C@H]1O[C@H](C#Cc2ccccc2)C=C[C@@H]1Oc1ccc(C)cc1)=NO[C@H](C)c1cn([C@H](CO)Cc2ccccc2)nn1`, the composite z-score in test [1] was 1.05; in test [5] it was 1.05; in [7], -0.239; in test [8], 0.689; in test [9], 0.695; in [10], -0.17. The composite z-score in [11] is 0.708; in test [12], -0.164; in [13], -0.532; in test [15] it was 0.17; in test [16], 0.197; in test [17], 0.217. The composite z-score in test [18] amounted to 1.12; in [19] it was 0.655; in [20] it was 0.282. Besides, the z-score is 1.62 (inactive) in test [2]; -0.372 (inactive) in test [3]; 1.31 (inactive) in test [4]; 0.171 (inactive) in test [6]; 0.448 (inactive) in [14].

`CC(C)CON=C1C[C@@H](O)[C@@H](O)[C@@H]2[C@@H]3C(=O)N(C4CCCCC4)C(=O)[C@@H]3CC[C@H]12`: the composite z-score in test [1] was 1.42; in test [5], 1.1; in test [7], -0.0396; in [8], 0.683; in test [9] it was 1.13; in test [10], -0.0817. For the same molecule, the composite z-score was 0.209 in test [11]; 0.0948 in [12]; -0.106 in [13]; 0.74 in test [15]; 0.842 in [16]; 0.362 in [17]. Also, the results for the composite z-score in [18], in test [19] and in [20] were 0.611, 0.544 and -0.312, respectively. In addition, the z-score was 0.0058 (inactive) in test [2]; 0.303 (inactive) in [3]; -0.393 (inactive) in test [4]; 0.411 (inactive) in [6]; 0.00397 (inactive) in [14].
